PubChem BioAssay (NCI)
This is part of a sample that, as a whole, favours compounds with a hit. Of some 83,000 tested, about 20% had one in any assay.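 Each cell line was grown in a 96-well plate and treated with one concentration of compound for 48 hours. Values below 10 were considered active.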 Values without a mark were called inactive. Activity calls are given as the source filed them.

Legend:
Assay in all cases: NCI-60 one-dose screen, 48 h (100 = growth as untreated, 0 = no growth, -100 = all killed)
Conditions in all cases: 10 µM unless noted
[1] = system: SK-MEL-2 melanoma
[2] = system: EKVX NSCLC
[3] = system: SN12C renal
[4] = system: UO-31 renal
[5] = system: TK-10 renal
[6] = system: ACHN renal
[7] = system: CAKI-1 renal
[8] = system: A498 renal
[9] = system: CCRF-CEM leukemia
[10] = system: MOLT-4 leukemia
[11] = system: SR leukemia
[12] = system: RPMI-8226 leukemia
[13] = system: OVCAR-8 ovarian
[14] = system: OVCAR-5 ovarian
[15] = system: OVCAR-4 ovarian
[16] = system: SK-OV-3 ovarian
[17] = system: IGROV1 ovarian
[18] = system: OVCAR-3 ovarian
[19] = system: HS 578T breast
[20] = system: NCI/ADR-RES ovarian

Structure (SMILES)	growth [1]	growth [2]	growth [3]	growth [4]	growth [5]	growth [6]	growth [7]	growth [8]	growth [9]	growth [10]	growth [11]	growth [12]	growth [13]	growth [14]	growth [15]	growth [16]	growth [17]	growth [18]	growth [19]	growth [20]
COc1cc(Cl)c(C)cc1NC(=O)c1cc2ccccc2cc1O	-33.1% (active)	0.938% (active)	8.39% (active)	0.513% (active)	6.75% (active)	4.34% (active)	-12.7% (active)	-9.59% (active)	7.39% (active)	17.5%	8.6% (active)	7.23% (active)	11.9%	20%	20.7%	14.8%	11.9%	6.37% (active)	23.8%	0.336% (active)
COc1ccc(Cn2cc(C(=O)N=Nc3c(O)[nH]c4c(C)cccc34)nn2)cc1	91.9%	107%	62.1%	14.9%	56.1%	38.2%	77.1%	101%	82.8%	83.5%	76.6%	90%	67.6%	93.6%	-28.2% (active)	110%	84.8%	46.7%	84.1%	71.2%
CC(=O)/C(=C/c1ccc([N+](=O)[O-])cc1)C(=O)c1ccccc1	89.4%	101%	91.6%	69.1%	87.8%	83.8%	96.3%	112%	33.7%	21.4%	-0.146% (active)	8.32% (active)	94.4%	112%	93.7%	101%	82.9%	96.5%	92.3%	83.7%
c1ccc2c(c1)CCCc1nnc3nc4ccccc4n3c1-2	70.5%	37.7%	48%	29.9%	41.6%	35.1%	22%	54.8%	31.5%	31.6%	20.5%	31.6%	38.5%	37.8%	17.9%	50.3%	43.7%	23.6%	77.1%	24.6%
COC(=O)c1cc(Br)ccc1O	101%	113%	99.5%	95.1%	95.5%	99.5%	101%	101%	98.6%	103%	89.2%	94.5%	103%	100%	110%	108%	110%	117%	117%	107%
Nc1ccc(-c2csc(-n3[nH]c(=O)ccc3=O)n2)cc1	109%	88.4%	103%	84.1%	120%	99.5%	94%	103%	96.4%	87.6%	102%	97.3%	101%	108%	101%	112%	99%	113%	100%	94.4%
COc1ccc(C(=O)c2cc3c(N)c(C(=O)Nc4ccccc4)sc3nc2C)cc1	54.8%	50.4%	32.1%	52.3%	65.2%	42.7%	40%	-1.62% (active)	10.4%	18.3%	8.41% (active)	14.3%	25.5%	38.8%	74.8%	33%	39%	-4.41% (active)	10.6%	14.8%
COc1cc(/C=C/C(=O)/C=C(O)/C=C/c2ccc(OC(=O)C34CC5CC(CC(C5)C3)C4)c(OC)c2)ccc1OC(=O)C12CC3CC(CC(C3)C1)C2	101%	101%	95.5%	69.3%	97%	99%	91.3%	102%	103%	116%	120%	105%	104%	97.1%	104%	114%	92.5%	109%	94.2%	104%
N#C/C(=C\C=C\c1ccc(-c2cc(Cl)ccc2Cl)o1)c1nc2ccccc2s1	104%	80.2%	92%	68.2%	118%	90.5%	75.1%	126%	91.8%	99.1%	92.7%	96.5%	96.4%	102%	98.9%	76.8%	70.6%	105%	100%	100%
COc1ccc(/C=C/C(c2cc(OC)c(OC)c(OC)c2)n2cncn2)cc1 (stereo not given)	12.9%	66%	62%	64.4%	48.5%	57.5%	51.6%	36.4%	35.1%	39.4%	18.9%	50.8%	52.2%	90.2%	96.8%	35.5%	64.6%	9.06% (active)	51.2%	36.3%
COc1cc2nc3sc(C(=O)Nc4ccc(C(=O)OC(C)C)cc4)c(C(=O)Nc4ccc(Cl)cc4C)n3c(=O)c2cc1OC	110%	77.2%	102%	-5.58% (active)	6.58% (active)	97%	42.7%	56.7%	23.6%	52.8%	19.5%	52.7%	35.4%	70%	69.5%	91.4%	17%	77.2%	58.9%	62.3%
NC1=Nc2cc(OCCCCN3Cc4ccccc4C3)c(OCC3CC3)cc2C12CCCC2	12.5%	64.7%	66.5%	43.2%	87.1%	65.7%	1.68% (active)	-0.354% (active)	37.7%	29.9%	11.3%	5.52% (active)	45.1%	65.3%	39.6%	93.4%	50%	52.5%	53.3%	73.2%
CC(=O)c1sc2sc(C(C)=O)c(C)c2c1C	107%	42.8%	98%	88.4%	74.9%	98.9%	86.4%	-82.4% (active)	63.6%	85.5%	75.6%	66.7%	84%	93.2%	108%	81.2%	101%	110%	92%	95.6%
CCCCNC(=O)Oc1ccc(/C(=C(/C)Cc2ccc(OC)cc2)c2ccc(OCCN3CCCCCC3)cc2)cc1	102%	77.5%	71%	57.6%	83.1%	102%	83.5%	98.3%	47.7%	45%	-44.2% (active)	33.6%	89.9%	96%	84.4%	85.8%	92.3%	63.9%	82.1%	81.4%
O=C(/C=C/c1ccccc1)c1ccc(Nc2nc(Nc3ccc(F)cc3)nc(Nc3ccc(Cl)cc3)n2)cc1	92%	79.2%	99.6%	82%	106%	93.1%	87.4%	94.5%	26.3%	83.6%	78.2%	-9.92% (active)	58.4%	102%	90.8%	103%	90.8%	80.2%	99.7%	76.7%
